Assay in all cases: NCI-60 one-dose screen, 48 h (100 = growth as untreated, 0 = no growth, -100 = all killed)
What all share (settings): 10 µM unless noted

For assay [1], the system named is HCT-15 colon.
The subject of assay [2] is HT29 colon.
Assay [3] deals with SNB-75 CNS.
In assay [4] the test system is SNB-19 CNS.
Assay [5] deals with U251 CNS.
For assay [6], the system named is PC-3 prostate.
Assay [7] deals with SK-MEL-5 melanoma.
For assay [8], the system named is UACC-62 melanoma.
The subject of assay [9] is LOX IMVI melanoma.
Assay [10] relates to SK-MEL-28 melanoma.

Among the data in PubChem BioAssay (NCI) are growth values, retold here.

This is part of a sample that, as a whole, favours compounds with a hit. Of some 83,000 tested, about 20% had one in any assay.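 Single-dose data. Exposure time 48 hours. Values below 10 considered active.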 Values without a mark were called inactive. Calls of active or inactive are those of the source.

With `COc1ccc2c(c1)O/C(=C/c1ccc(OCC(=O)Nc3ccc(S(N)(=O)=O)cc3)cc1)C2=O`, the growth in assay [1] was 93.7%; in assay [2] it was 102%; in [3], 89.8%; in [4], 92.1%; in assay [5] it was 97.7%; in assay [6], 91%. Besides, the growth in assay [7] was 94.3%; in [8], 88%; in assay [9] it was 101%; in [10], 108%.

For the compound `CCOc1cccc(Nc2nc(N)nc3[nH]c4ccc(O)cc4c23)c1`, the growth was 85.4% in assay [1]; 93.3% in assay [2]; 46.1% in assay [3]; 70.1% in assay [4]; 79.7% in [5]; 74.8% in [6]. Also, the growth was 54.4% in assay [7], 73.8% in assay [8], 36.7% in assay [9] and 89.3% in assay [10].

Regarding `O=S(=O)(O)c1ccc(F)cc1`, the growth is 104% in assay [1]; 96.5% in assay [2]; 101% in [3]; 114% in [4]; 109% in assay [5]; 106% in assay [6]. For the same compound, the growth is 105% in assay [7], 107% in assay [8], 98.9% in assay [9] and 111% in assay [10].

For the compound `Nc1c(C(=O)O)[nH]c(=O)[nH]c1=O`, the growth is 104% in assay [1]; 92.7% in assay [2]; 98% in assay [3]; 104% in assay [4]; 91.9% in assay [5]; 94.4% in assay [6]. The growth was 103% in assay [7], 89% in assay [8], 97.6% in [9] and 109% in assay [10].

Consider `NC(CCCC(N)C(=O)c1ccccc1)C(=O)O` (stereo not given), for which the growth was 107% in assay [1]; 73.3% in [2]; 97.1% in assay [3]; 110% in assay [4]; 102% in assay [5]; 83.3% in assay [6]. For the same compound, the growth in assay [7] is 107%; in [8] it was 99.9%; in assay [9], 99.8%; in [10] it was 103%.

Consider `COc1ccccc1C(OC(C)=O)OC(C)=O`, for which the growth in [1] is 103%; in assay [2], 88.5%; in [3], 96.4%; in assay [4] it was 113%; in assay [5] it was 97.3%; in assay [6], 102%. Further, the growth in [7] is 101%; in assay [8] it was 102%; in assay [9], 92.9%; in assay [10], 109%.

For `COc1ccc(-n2c(-c3ccc(NC(=O)CCCl)cc3)nnc2-c2cc(OC)c(OC)c(OC)c2)cc1`, the growth was 41.1% in assay [1]; 18.9% in assay [2]; 90.9% in [3]; 52% in assay [4]; 34.4% in assay [5]; 49.8% in assay [6]. Also, the growth in [7] was 48.2%; in assay [8], 48.1%; in [9], 57.1%; in assay [10], 27.8%.

For the compound `COc1ccc(-c2cc3ccc(N(C)C)cc3nc2N)c(F)c1`, the growth is 31% in assay [1]; 7.61% (active) in assay [2]; 55% in assay [3]; 49.8% in [4]; 31.3% in assay [5]; 28.2% in assay [6]. In addition, the growth in assay [7] is -62.7% (active); in assay [8], 48.2%; in assay [9] it was 23.9%; in assay [10] it was 38.4%.

In the case of `CC(=O)Nc1ccc(OC(=O)c2ccccc2O)cc1`, the growth in assay [1] is 107%; in [2], 113%; in assay [3] it was 114%; in assay [4], 100%; in assay [5] it was 99.3%; in [6], 94.8%. The growth is 109% in assay [7], 102% in [8], 99.7% in assay [9] and 120% in assay [10].

For the compound `CCn1c(SCC(=O)c2ccc(Br)cc2)nnc1-c1cc2c([nH]c3ccccc32)c(-c2cccc(O)c2)n1`, the growth was 56.2% in assay [1]; 91.6% in assay [2]; 60.9% in [3]; 98.9% in [4]; 58.5% in assay [5]; 68.6% in [6]. Besides, the growth in assay [7] was 52.7%; in [8], 89.6%; in assay [9], 48.2%; in [10], 73.7%.

Take `CCN(CC)c1ccc(C2CC(c3cc(OC)c(OC)c(OC)c3)=NN2)cc1` (stereo not given): the growth in [1] is 36.1%; in [2] it was -3.21% (active); in assay [3], 18.7%; in assay [4] it was 14%; in assay [5], 33%; in [6], 26.3%. Also, the growth in [7] is -26.4% (active); in assay [8] it was 48.5%; in assay [9], 40.5%; in assay [10], 64.8%.

With `O=C(O)c1cc2ccccc2cc1Nc1ccccc1`, the growth in assay [1] is 99.4%; in assay [2], 117%; in [3], 102%; in assay [4], 94.6%; in assay [5], 93.5%; in assay [6], 95.7%. The growth in assay [7] was 69.4%; in [8], 103%; in assay [9], 91.8%; in assay [10], 107%.

As for `COc1ccc(-c2c(NC(=O)Nc3ccc(Cl)c(C(F)(F)F)c3)cnn2-c2ccc(S(N)(=O)=O)cc2)cc1`, the growth is 68.3% in [1]; 24.8% in assay [2]; 65.7% in assay [3]; 21.5% in [4]; 15.6% in [5]; 9.52% (active) in assay [6]. The growth in assay [7] is 27%; in [8], 41.2%; in [9], 37.6%; in assay [10] it was 42.2%.

As to `CC(C)(CCN=C(N)Nc1ccccn1)c1ccc(C(F)(F)F)cc1`, the growth in [1] was 9.42% (active); in assay [2] it was -14.8% (active); in assay [3], 48.3%; in assay [4], 37.2%; in assay [5] it was -17% (active); in [6], 19.7%. Further, the growth was -91.4% (active) in assay [7], -2.3% (active) in [8], 5.15% (active) in assay [9] and -30.9% (active) in [10].
